The values that follow come from PubChem BioAssay.

Assay [1] in a line: small molecules captured by biotinylated probe aFSTL3 – biochemical, small-molecule microarray, fluorescence 635/667, stem cell growth factor project, primary screen (AID 1064).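 Note: measures binding of the biotinylated anti-FSTL3 antibody to printed compounds.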 The note with it: higher = more signal.
Assay [2] in a line: binders from COS7 lysate, DM2A8 probe, primary screen, torsin A project, cell lysate, small-molecule microarray, fluorescence 635/667 (AID 1065). The note with it: higher = more signal, COS7 lysate expressing mutant human TOR1A.
The nature of assay [3]: small molecules captured by biotinylated probe aFGF2 – biochemical, small-molecule microarray, fluorescence 635/667, stem cell growth factor project, primary screen (AID 1067).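 Note: measures binding of biotinylated aFGF2 protein to printed compounds on slides; z-score merges feature fluorescence and signal-to-noise across triplicate slides.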 As to conditions: higher = more signal.
Assay [4] can be described thus: small molecules captured by biotinylated probe aFGF10 – biochemical, small-molecule microarray, fluorescence 635/667, stem cell growth factor project, primary screen (AID 1071).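 Note: score merges 667 nm spot intensity and signal to noise from triplicate slides.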 The note with it: higher = more signal.
Assay [5] concerns the target Neurogenic locus notch homolog protein 2 (Homo sapiens) (UniProt Q04721). The assay is described as follows: small molecules binding Notch2 protein – biochemical, small-molecule microarray, 635 nm fluorescence, stem cell growth factors, primary screen (AID 1073). The note with it: higher = more signal.
For assay [6], the target named is Pro-neuregulin-1, membrane-bound isoform (Homo sapiens) (UniProt Q02297). In words: small molecules binding neuregulin-1 protein – biochemical, small-molecule microarray, fluorescence 635/667, psychiatric disease protein project, primary screen (AID 1075).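 Note: score combines 667 nm spot fluorescence with signal to noise.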 As to conditions: NRG1 binding, 635 nm fluorescence, higher = more signal.
Sequence of Pro-neuregulin-1, membrane-bound isoform (Homo sapiens) (Q02297 whole entry, looked up, the tested form may be a part, canonical isoform): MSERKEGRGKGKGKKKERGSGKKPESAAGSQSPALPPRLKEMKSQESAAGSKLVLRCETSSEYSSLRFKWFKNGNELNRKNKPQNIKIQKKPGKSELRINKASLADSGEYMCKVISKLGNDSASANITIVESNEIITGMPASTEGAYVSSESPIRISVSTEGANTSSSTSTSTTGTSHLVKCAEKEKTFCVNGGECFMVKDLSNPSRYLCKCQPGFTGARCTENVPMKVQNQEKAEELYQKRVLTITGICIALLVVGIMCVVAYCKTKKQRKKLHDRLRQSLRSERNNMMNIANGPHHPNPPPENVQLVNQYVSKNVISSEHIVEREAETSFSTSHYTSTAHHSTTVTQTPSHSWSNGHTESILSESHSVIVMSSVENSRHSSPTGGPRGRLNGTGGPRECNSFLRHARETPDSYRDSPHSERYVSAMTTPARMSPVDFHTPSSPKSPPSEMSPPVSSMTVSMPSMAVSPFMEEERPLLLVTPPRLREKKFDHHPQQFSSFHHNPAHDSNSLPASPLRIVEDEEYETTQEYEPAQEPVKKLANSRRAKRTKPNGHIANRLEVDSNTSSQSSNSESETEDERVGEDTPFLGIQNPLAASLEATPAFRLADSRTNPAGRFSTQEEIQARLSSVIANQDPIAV
In assay [7] the test system is Neuregulin-1 EGF-like domain. The assay is described as follows: small molecules binding NRG1 EGF domain – biochemical, small-molecule microarray, 635 nm fluorescence, primary screen (AID 1081).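 Note: binding of the protein to compounds printed on small-molecule microarray slides.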 As to conditions: higher = more signal.
Assay [8] in a line: FRG1 expression reporter modulators in myotubes – cell-based, C2C12 myotubes, firefly/Renilla luciferase, luminescence, FRG1 inhibition for FSHD, primary screen (AID 1084). The note with it: FRG1 promoter luciferase, higher = more signal, called active from +8 up or from −8 down.
Assay [9] is described as follows: small molecules captured by biotinylated probe aFST – biochemical, small-molecule microarray, fluorescence 635/667, stem cell growth factor project, primary screen (AID 1086).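 Note: score merges 667 nm fluorescence with signal-to-noise of each printed compound spot.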 As to conditions: higher = more signal.
A short description of assay [10]: binders of probe aHhip on microarray, primary screen, stem cell growth factor project, biochemical, small-molecule microarray, fluorescence 635/667 (AID 1087).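 Note: score merges spot fluorescence at 667nm with spot signal to noise ratio.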 The note with it: higher = more signal.
In assay [11] the test system is PRMT1 (protein arginine N-methyltransferase 1). The assay is described as follows: small molecules binding arginine methyltransferase PRMT1 – biochemical, small-molecule microarray, 635 nm fluorescence, primary screen (AID 1088).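 Note: binding of Prmt1 protein to compounds spotted on small-molecule microarray slides.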 The note with it: higher = more signal.
The nature of assay [12]: growth effects on S. cerevisiae YJM789 – YJM789 clinical isolate, OD600, 24 h, basal, primary screen (AID 1089).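 Note: growth of clinical yeast isolate S. cerevisiae YJM 789 seeded 1000 cells per well; test concentration not given here.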 The note with it: higher = more signal, called active from +8 up or from −8 down.
The nature of assay [13]: S. pombe growth modifiers, basal conditions – strain 972, OD600, 24 h, no modulator, primary screen (AID 1090).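 Note: basal condition with compound alone and no growth modifier present; test concentration not given here.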 As to conditions: S. pombe 972 growth, higher = more signal, called active from +8 up or from −8 down.
Assay [14] can be described thus: budding yeast growth modifiers under rapamycin – strain BY4716, OD600, 96 h, primary screen (AID 1091). Note: test concentration not given here. The note with it: S. cerevisiae BY4716 + rapamycin, higher = more signal, called active from +8 up or from −8 down.
Assay [15] deals with Torsin-1A-interacting protein 2 (Homo sapiens) (UniProt Q8NFQ8). In words: small molecules binding lysate-expressed LULL1 – cell lysate, human LULL1 lysate, 635/667 nm fluorescence, primary screen (AID 1092).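 Note: probe is lysate of COS7 cells overexpressing human LULL1; score merges per-feature 667 nm fluorescence with signal-to-noise.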 The note with it: small-molecule microarray, hLULL1 lysate binding, 635 nm fluorescence; higher = more signal.
Sequence of Torsin-1A-interacting protein 2 (Homo sapiens) (Q8NFQ8 whole entry, looked up): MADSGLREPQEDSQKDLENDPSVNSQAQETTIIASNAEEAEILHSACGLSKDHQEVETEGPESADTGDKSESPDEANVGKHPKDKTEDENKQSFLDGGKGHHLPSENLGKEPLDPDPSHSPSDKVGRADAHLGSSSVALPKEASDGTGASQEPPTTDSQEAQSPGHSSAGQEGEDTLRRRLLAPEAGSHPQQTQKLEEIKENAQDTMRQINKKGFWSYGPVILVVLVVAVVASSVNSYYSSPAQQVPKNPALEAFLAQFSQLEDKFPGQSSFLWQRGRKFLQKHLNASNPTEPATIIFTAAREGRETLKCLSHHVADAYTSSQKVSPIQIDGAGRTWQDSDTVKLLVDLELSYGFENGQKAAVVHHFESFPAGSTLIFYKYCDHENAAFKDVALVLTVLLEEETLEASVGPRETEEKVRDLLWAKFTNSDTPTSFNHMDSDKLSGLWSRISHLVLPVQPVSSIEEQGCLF
The nature of assay [16]: optical density change of DRC41 E. coli – strain DRC41, OD650, 24 h, E. coli filamentation project, primary screen (AID 1093).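 Note: MC1000 strain lacking acrAB efflux and sulA so SOS filamentation is blocked; test concentration not given here.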 As to conditions: E. coli DRC41 growth, higher = more signal, called active from +8 up or from −8 down.
Assay [17] in a line: probe aLefty2 binding to arrayed compounds – biochemical, biotinylated probe, 635/667 nm fluorescence, primary screen (AID 1094).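 Note: score merges spot fluorescence near 667 nm with spot signal-to-noise ratio.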 As to conditions: small-molecule microarray, higher = more signal.
Assay [18] has as its system Noggin (protein binding on small-molecule microarray). In words: small molecules binding Noggin protein – biochemical, 635/667 nm fluorescence, primary screen (AID 1095).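 Note: score merges 667 nm feature fluorescence with signal to noise over triplicate slides.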 As to conditions: 635 nm fluorescence, higher = more signal.
The target in assay [19] is Neurogenic locus notch homolog protein 3 (Homo sapiens) (UniProt Q9UM47). The assay is described as follows: small molecules binding NOTCH3 protein – biochemical, 635/667 nm fluorescence, primary screen (AID 1096). The note with it: small-molecule microarray, 635 nm fluorescence, higher = more signal.
A short description of assay [20]: probe aEGFR binding to arrayed compounds – biochemical, biotinylated probe, 635/667 nm fluorescence, primary screen (AID 1097).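 Note: probe is a biotinylated anti-EGFR antibody binding compounds printed on slides; score combines fluorescence near 667 nm and signal to noise of each spot.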 As to conditions: small-molecule microarray, higher = more signal.

The source made the active and inactive calls.

Sequence of Neurogenic locus notch homolog protein 2 (Homo sapiens) (Q04721 whole entry, looked up, canonical isoform): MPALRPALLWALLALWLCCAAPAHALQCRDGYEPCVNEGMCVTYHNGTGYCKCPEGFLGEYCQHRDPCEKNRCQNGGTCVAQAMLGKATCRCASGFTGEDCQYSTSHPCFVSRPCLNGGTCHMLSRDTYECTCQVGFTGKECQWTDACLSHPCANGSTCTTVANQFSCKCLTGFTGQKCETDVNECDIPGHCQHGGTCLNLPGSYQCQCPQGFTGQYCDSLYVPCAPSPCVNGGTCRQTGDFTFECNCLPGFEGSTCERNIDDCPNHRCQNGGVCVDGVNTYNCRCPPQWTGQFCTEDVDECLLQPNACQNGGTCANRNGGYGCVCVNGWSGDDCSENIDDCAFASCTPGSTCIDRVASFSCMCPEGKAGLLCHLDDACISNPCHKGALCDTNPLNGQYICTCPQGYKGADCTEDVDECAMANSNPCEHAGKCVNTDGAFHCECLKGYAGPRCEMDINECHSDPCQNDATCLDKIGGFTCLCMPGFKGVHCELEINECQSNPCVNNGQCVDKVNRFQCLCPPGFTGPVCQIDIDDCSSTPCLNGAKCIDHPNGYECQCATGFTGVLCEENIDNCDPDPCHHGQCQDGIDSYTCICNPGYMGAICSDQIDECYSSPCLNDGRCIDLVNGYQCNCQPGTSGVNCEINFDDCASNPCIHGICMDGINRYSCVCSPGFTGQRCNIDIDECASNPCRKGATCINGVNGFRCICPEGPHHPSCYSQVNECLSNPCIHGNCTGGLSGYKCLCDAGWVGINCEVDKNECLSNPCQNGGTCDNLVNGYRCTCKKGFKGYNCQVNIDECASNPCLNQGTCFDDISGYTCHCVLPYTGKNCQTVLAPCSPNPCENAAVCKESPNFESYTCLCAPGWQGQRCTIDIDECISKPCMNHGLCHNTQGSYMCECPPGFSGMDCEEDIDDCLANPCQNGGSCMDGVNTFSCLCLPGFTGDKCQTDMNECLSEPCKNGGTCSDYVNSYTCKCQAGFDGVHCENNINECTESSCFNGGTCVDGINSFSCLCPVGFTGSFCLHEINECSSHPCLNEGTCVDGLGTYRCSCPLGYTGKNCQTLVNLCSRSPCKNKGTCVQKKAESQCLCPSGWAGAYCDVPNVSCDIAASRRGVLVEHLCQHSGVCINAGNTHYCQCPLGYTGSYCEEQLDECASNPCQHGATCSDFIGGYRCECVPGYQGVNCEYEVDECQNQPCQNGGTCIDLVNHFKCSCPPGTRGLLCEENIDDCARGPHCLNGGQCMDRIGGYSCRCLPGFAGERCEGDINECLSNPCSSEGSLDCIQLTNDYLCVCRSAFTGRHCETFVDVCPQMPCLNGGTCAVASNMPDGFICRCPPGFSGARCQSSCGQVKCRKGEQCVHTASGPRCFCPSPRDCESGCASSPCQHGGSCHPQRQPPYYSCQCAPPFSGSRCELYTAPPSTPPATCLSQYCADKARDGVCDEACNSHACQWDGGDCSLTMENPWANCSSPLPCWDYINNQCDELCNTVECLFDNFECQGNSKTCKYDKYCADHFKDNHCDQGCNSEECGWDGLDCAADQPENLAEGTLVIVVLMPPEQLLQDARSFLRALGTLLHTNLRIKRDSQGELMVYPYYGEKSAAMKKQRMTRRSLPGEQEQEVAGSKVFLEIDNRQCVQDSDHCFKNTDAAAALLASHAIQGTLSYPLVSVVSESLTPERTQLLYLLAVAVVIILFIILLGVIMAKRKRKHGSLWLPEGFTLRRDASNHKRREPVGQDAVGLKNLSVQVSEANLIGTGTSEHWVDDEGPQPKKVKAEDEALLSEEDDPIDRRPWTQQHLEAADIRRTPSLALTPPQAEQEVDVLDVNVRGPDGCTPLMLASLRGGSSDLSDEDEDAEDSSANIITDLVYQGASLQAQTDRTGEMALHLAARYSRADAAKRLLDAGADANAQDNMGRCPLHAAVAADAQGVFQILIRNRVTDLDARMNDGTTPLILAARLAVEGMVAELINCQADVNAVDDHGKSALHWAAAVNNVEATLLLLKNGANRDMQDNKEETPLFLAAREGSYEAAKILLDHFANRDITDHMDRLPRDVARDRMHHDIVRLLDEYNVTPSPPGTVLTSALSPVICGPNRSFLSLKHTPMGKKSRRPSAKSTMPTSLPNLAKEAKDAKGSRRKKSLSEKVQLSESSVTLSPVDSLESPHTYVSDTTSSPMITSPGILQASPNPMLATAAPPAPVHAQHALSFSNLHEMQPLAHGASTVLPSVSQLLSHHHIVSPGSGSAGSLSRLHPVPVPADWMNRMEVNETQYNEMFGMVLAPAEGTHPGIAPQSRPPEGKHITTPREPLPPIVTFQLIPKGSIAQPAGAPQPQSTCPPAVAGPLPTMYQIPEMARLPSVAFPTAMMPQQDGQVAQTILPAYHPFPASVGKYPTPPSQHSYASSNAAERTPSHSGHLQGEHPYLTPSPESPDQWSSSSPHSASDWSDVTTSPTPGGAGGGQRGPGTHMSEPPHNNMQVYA

Take `NC(=O)NCC#Cc1ccc2c(c1)[C@]1(C(=O)N2)[C@H](C(=O)NC[C@H](O)c2ccccc2)[C@H]2C(=O)O[C@H](c3ccccc3)[C@H](c3ccccc3)N2[C@@H]1c1ccccc1OCCO`: the composite z-score in assay [1] was -0.226; in assay [2], 0.0051; in [3], -0.0934; in assay [4], 0.0263; in assay [5], -0.686; in assay [6], 1.21. Further, the composite z-score was 0.997 in [7]; 0.213 in assay [9]; -0.0994 in assay [10]; 1.53 in [11]; 2.35 in [15]; -0.186 in assay [17]. Further, the composite z-score is 0.307 in assay [18], 0.927 in [19] and -0.167 in assay [20]. The z-score in assay [8] was -0.167 (inactive); in assay [12], 1.41 (inactive); in [13] it was -0.133 (inactive); in assay [14], 2.44 (inactive); in assay [16] it was 2.02 (inactive).

As for `[N-]=[N+]=NCc1ccccc1[C@H]1OC(c2ccc(OCCCO)cc2)=N[C@@]1(Cc1ccccc1)C(=O)NCC(O)CO` (stereo not given in full), the composite z-score in assay [1] is 0.835; in [2], 0.768; in assay [3] it was -0.127; in [4] it was 0.407; in assay [5] it was 0.641; in assay [6], 1.65. In addition, the composite z-score in assay [7] is 0.565; in assay [9] it was 0.1; in assay [10], -0.146; in [11], 1.25; in [15], 3.5; in assay [17], 0.102. The composite z-score in [18] is -0.116; in [19], -0.046; in [20], 0.0073. In addition, the z-score in [8] is -0.0633 (inactive); in assay [12] it was -0.286 (inactive); in [13], 0.669 (inactive); in [14], -1.22 (inactive); in assay [16], 0.203 (inactive).

For the compound `CCCC[C@@H]1C[C@H]1[C@@H](NC(=O)c1ccccc1)c1ccccc1`, the composite z-score in [1] is 0.343; in [2], -0.0895; in [3], 0.15; in assay [4], 0.14; in [5], 0.18; in assay [6] it was -0.392. Besides, the composite z-score in assay [7] is -0.303; in assay [9] it was 1.14; in [10], 2.02; in assay [11] it was -0.352; in assay [15], 0.981; in [17], 0.302. The composite z-score stood at 0.226 in [18], 0.571 in [19] and 0.104 in assay [20]. The z-score in assay [8] is -0.0327 (inactive); in assay [12], 0.588 (inactive); in assay [13] it was 1.02 (inactive); in assay [14] it was 1.54 (inactive); in assay [16] it was -0.404 (inactive).
